Where “and” joins values, the source holds several entries; their conditions need not be identical. Identical values can stand only once. Inconclusive results are not listed. More than one record can exist for a structure, and the calls need not agree. Calls of active or inactive are those of the source. Unless noted, calls follow the shape of the dose curve; as a rule, active = well fitted curve in the direction sought with a large enough effect in the repeat runs; inconclusive = weak or mixed curves; inactive = no such curve, though single readings can be large; an effect the other way counts as inactive or inconclusive.
Experiments:
[1] = qHTS assay to identify small molecule antagonists of the estrogen receptor alpha (ER-alpha) signaling pathway using the BG1 cell line in the presence of 0.1 nM 17-beta-estradiol - cell viability counter screen (AID 1259241); also: nearly all actives have a fitted effect of over 40% in size; also: potency is read from the fitted curve at half-maximal effect
How it was run: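 Measures cytotoxicity alongside the ER-alpha antagonist readout: VM7Luc4E2 cells, charcoal-stripped serum, 0.1 nM 17beta-estradiol final, 22 hr compound incubation at 37C, CellTiter-Fluor fluorescence.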

[2] = qHTS assay to identify small molecule antagonists of the androgen receptor (AR) signaling pathway using the MDA cell line in the presence of 0.5 nM R1881 - cell viability counter screen (AID 1259242); also: nearly all actives have a fitted effect of over 45% in size; also: potency is read from the fitted curve at half-maximal effect
How it was run: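 Viability of MDA-kb2 cells was multiplexed with the luciferase AR readout; after 16 hr with compounds and R1881 at 0.5 nM final, CellTiter-Fluor fluorescence was recorded.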

[3] = target: Androgen receptor (Homo sapiens) (UniProt P10275); assay: qHTS assay to identify small molecule antagonists of the androgen receptor (AR) signaling pathway using the MDA cell line in the presence of 0.5 nM R1881 (AID 1259243); also: nearly all actives have a fitted effect of over 50% in size; also: potency is read from the fitted curve at half-maximal effect
Chain of Androgen receptor (Homo sapiens) (P10275 whole entry, looked up): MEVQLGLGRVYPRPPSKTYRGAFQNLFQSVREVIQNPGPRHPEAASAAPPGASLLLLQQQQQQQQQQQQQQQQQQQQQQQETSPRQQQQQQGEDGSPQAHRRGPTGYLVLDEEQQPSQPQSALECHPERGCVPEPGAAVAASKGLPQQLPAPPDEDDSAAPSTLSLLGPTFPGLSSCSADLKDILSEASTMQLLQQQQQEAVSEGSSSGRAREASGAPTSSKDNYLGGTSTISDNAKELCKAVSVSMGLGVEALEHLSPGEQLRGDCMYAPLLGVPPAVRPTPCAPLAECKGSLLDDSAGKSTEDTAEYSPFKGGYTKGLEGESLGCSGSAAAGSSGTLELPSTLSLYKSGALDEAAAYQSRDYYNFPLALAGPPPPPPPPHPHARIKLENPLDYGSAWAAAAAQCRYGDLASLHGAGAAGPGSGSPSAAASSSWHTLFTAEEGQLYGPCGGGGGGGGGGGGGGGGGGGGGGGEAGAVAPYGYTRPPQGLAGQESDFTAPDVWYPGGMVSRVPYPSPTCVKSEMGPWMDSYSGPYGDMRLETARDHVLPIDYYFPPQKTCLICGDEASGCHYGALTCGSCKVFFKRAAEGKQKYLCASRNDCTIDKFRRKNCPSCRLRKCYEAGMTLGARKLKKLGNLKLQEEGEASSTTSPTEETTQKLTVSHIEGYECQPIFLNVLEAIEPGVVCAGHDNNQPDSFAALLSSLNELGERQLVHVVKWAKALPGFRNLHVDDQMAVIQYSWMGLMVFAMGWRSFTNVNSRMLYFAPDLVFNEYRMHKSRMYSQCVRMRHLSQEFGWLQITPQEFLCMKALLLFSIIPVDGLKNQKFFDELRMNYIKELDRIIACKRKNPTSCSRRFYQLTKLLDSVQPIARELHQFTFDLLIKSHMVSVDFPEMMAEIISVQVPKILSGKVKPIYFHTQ
How it was run: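 Reporter cells cultured without CO2 receive test chemicals, then 0.5 nM R1881 final; after 16 hr at 37C, ONE-Glo is added and light output recorded.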

[4] = target: Estrogen receptor (Homo sapiens) (UniProt P03372); assay: qHTS assay to identify small molecule antagonists of the estrogen receptor alpha (ER-alpha) signaling pathway using the BG1 cell line in the presence of 0.1 nM 17-beta-estradiol (AID 1259244); also: nearly all actives have a fitted effect of over 50% in size; also: potency is read from the fitted curve at half-maximal effect
Chain of Estrogen receptor (Homo sapiens) (P03372 whole entry, looked up): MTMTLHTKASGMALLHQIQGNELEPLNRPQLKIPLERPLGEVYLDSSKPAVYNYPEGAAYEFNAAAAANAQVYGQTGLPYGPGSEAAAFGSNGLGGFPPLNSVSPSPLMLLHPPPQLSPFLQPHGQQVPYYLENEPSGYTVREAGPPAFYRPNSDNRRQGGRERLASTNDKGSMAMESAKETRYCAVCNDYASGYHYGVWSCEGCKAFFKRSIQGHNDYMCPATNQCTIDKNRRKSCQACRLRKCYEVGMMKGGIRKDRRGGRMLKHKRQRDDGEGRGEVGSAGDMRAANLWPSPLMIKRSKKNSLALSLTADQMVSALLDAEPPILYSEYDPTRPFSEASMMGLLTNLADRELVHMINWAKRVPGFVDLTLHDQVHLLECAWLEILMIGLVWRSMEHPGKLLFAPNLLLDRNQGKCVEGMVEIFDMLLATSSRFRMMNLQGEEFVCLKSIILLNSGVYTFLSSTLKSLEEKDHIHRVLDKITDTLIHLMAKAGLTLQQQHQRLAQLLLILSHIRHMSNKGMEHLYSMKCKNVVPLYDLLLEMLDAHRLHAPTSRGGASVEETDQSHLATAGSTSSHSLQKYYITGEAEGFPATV
How it was run: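 Estradiol at 0.1 nM (final) stimulates the endogenous ER-alpha of VM7Luc4E2 cells carrying an ERE-driven luciferase; compounds are co-incubated 22 h at 37C and luciferase output quantified by luminescence.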

[5] = qHTS assay to identify small molecule HDAC inhibitors (AID 1259364);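 also: wild-type HCT-116 cells with endogenous class I/II HDAC activity; top concentration of the series differs between compounds; nearly all actives have a fitted effect of over 45% in size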
How it was run: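 Read-out: luminescence of HDAC-Glo I/II reagent, 30 min RT, reflecting class I/II deacetylase activity in whole HCT-116 cells pre-exposed 2 h to DMSO-dissolved compounds.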

[6] = qHTS assay to identify small molecule HDAC inhibitors - cell viability counter screen (AID 1259365); also: nearly all actives have a fitted effect of over 50% in size; also: potency is read from the fitted curve at half-maximal effect
How it was run: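 Following a 2hr exposure of overnight-plated wild-type HCT-116 cells to DMSO-delivered compounds, CellTiter-Glo was added and luminescence recorded after 30min at room temperature.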

[7] = qHTS assay to identify small molecule agonists of the sonic hedgehog signaling (Shh) pathway - cell viability counter screen (AID 1259366); also: nearly all actives have a fitted effect of over 50% in size; also: potency is read from the fitted curve at half-maximal effect
How it was run: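 After a 4hr attachment at 37C, NIH/3T3 cells bearing an integrated Gli1-driven luciferase reporter were dosed with compounds. Treatment lasted 24hr, with the final hour including CellTiter-Fluor for a fluorescence viability measurement.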

[8] = qHTS assay to identify small molecule antagonists of the sonic hedgehog signaling (Shh) pathway - cell viability counter screen (AID 1259367); also: nearly all actives have a fitted effect of over 55% in size; also: potency is read from the fitted curve at half-maximal effect
How it was run: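 Seed 3T3 Gli1-Luc cells at 2,000 per well; incubate 4 hr; add compound in DMSO, then conditioned medium; incubate at 37C with 5% CO2; add CellTiter-Fluor after 23 hr; read fluorescence 1 hr later.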

[9] = qHTS assay to identify small molecule agonists of the sonic hedgehog signaling (Shh) pathway (AID 1259368; calls by dose curve;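 also: NIH/3T3-derived 3T3Gli1-Luc cells carrying a stable Gli1-driven firefly luciferase reporter; series mostly up to about 92 µM; nearly all actives have a fitted effect of over 15% in size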)
How it was run: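 A Gli1 transcriptional response element controlled firefly luciferase in 3T3Gli1-Luc cells. Compounds and a positive control were added 4 hr after plating, and cells were incubated a further 24 hr at 37 C before luminescence detection.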

[10] = qHTS assay to identify small molecule antagonists of the sonic hedgehog signaling (Shh) pathway (AID 1259369; calls by dose curve; also: nearly all actives have a fitted effect of over 45% in size; also: potency is read from the fitted curve at half-maximal effect)
How it was run: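 For antagonist detection, the reporter line received test compounds together with conditioned medium, incubated 24hr at 37 C, 5% CO2, then luminescence was recorded following 30min room-temperature luciferase reagent incubation.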

[11] = qHTS assay to identify small molecule agonists of the androgen receptor (AR) signaling pathway in the presence of an antagonist - cell viability counter screen (AID 1259379); also: nearly all actives have a fitted effect of over 25% in size; also: potency is read from the fitted curve at half-maximal effect
How it was run: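 Seed MDA-kb2 at 3,000 cells/well; incubate 5 hr, 37C, 0% CO2. Add nilutamide to 3.0uM final, then pin compounds at 15 concentrations. Incubate 16 hr. Add CellTiter-Fluor at 15 hr, read fluorescence after 1 hr.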

[12] = qHTS assay to identify small molecule agonists of the estrogen receptor beta (ER-beta) signaling pathway - cell viability counter screen (AID 1259380); also: nearly all actives have a fitted effect of over 30% in size; also: potency is read from the fitted curve at half-maximal effect
How it was run: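 CellTiter-Glo read, 30 min RT, same wells as bla assay; cells ER-beta-UAS-bla HEK293T; 16 hr compound, 37C; medium 2% charcoal-stripped FBS.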

[13] = target: Androgen receptor (Homo sapiens) (UniProt P10275); assay: qHTS assay to identify small molecule agonists of the androgen receptor (AR) signaling pathway in the presence of an antagonist (AID 1259381; calls by dose curve; also: nearly all actives have a fitted effect of over 15% in size)
How it was run: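 Test compounds at 15 concentrations were incubated for 16hr with MDA-kb2 reporter cells in presence of 3.0uM nilutamide (final). Signal: ONE-Glo luciferase luminescence.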

[14] = qHTS assay to identify small molecule antagonists of the estrogen receptor beta (ER-beta) signaling pathway - cell viability counter screen (AID 1259382); also: nearly all actives have a fitted effect of over 55% in size; also: potency is read from the fitted curve at half-maximal effect
How it was run: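 In this multiplexed counter screen, cells were seeded at 2,000 per well in medium with 2% charcoal-stripped FBS and incubated 6 hr before compound and 1nM final E2 were added. Sixteen hours later, ATP-based luminescence reported viability.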

[15] = target: Estrogen receptor (Homo sapiens) (UniProt P03372); assay: qHTS assay to identify small molecule agonists of the estrogen receptor alpha (ER-alpha) signaling pathway in the presence of an antagonist (AID 1259383; calls by dose curve; also: nearly all actives have a fitted effect of over 15% in size; also: potency is read from the fitted curve at half-maximal effect; as to activation: top concentration of the series differs between compounds)
How it was run: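 Stably transfected VM7Luc4E2 reporter cells, kept 5 days in charcoal-stripped serum, received ICI-182,780 at 10.0nM final before compound addition. Following 22hr incubation at 37C and 5% CO2, luciferase signal was read by luminescence.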

[16] = target: Thyrotropin receptor (Homo sapiens) (UniProt P16473); assay: qHTS assay to identify small molecule antagonists of the thyroid stimulating hormone receptor (TSHR) signaling pathway (AID 1259385; calls by dose curve; also: nearly all actives have a fitted effect of over 20% in size)
Chain of Thyrotropin receptor (Homo sapiens) (P16473 whole entry, looked up): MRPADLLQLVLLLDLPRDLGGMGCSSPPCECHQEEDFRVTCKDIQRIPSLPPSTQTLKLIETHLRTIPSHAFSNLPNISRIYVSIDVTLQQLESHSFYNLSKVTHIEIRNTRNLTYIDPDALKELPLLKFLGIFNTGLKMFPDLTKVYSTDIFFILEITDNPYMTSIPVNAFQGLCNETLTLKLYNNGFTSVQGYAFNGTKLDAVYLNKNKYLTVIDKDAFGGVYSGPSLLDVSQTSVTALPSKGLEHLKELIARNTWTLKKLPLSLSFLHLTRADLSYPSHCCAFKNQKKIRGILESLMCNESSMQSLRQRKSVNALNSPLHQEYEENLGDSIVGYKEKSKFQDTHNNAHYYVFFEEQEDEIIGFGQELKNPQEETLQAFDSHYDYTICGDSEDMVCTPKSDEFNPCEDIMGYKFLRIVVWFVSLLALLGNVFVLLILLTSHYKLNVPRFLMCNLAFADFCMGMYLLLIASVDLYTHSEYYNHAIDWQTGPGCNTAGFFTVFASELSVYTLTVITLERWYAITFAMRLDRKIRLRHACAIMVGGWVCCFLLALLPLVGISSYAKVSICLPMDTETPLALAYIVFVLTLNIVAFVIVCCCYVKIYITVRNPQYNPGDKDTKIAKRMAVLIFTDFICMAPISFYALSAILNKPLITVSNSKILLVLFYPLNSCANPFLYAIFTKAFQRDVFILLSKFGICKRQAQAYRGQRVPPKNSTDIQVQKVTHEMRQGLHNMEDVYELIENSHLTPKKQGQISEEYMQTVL
How it was run: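 TSHR-HEK293 cells (800/well) plated 18 h, then compounds with Ro20-1724 and TSH at 1.5 ng/mL final, 30 min at room temperature. cAMP quantified by HTRF (cAMP-d2/anti-cAMP-cryptate, 1 h); 15 concentrations in triplicate.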

[17] = target: Estrogen receptor beta (Homo sapiens) (UniProt Q92731); assay: qHTS assay to identify small molecule agonists of the estrogen receptor beta (ER-beta) signaling pathway (AID 1259377; active = well fitted activation curve with a large enough effect in the signal ratio in the repeat runs, not every such curve was filed as active; the % refers to the signal ratio; also: potency is read from the fitted curve at half-maximal effect)
Chain of Estrogen receptor beta (Homo sapiens) (Q92731 whole entry, looked up): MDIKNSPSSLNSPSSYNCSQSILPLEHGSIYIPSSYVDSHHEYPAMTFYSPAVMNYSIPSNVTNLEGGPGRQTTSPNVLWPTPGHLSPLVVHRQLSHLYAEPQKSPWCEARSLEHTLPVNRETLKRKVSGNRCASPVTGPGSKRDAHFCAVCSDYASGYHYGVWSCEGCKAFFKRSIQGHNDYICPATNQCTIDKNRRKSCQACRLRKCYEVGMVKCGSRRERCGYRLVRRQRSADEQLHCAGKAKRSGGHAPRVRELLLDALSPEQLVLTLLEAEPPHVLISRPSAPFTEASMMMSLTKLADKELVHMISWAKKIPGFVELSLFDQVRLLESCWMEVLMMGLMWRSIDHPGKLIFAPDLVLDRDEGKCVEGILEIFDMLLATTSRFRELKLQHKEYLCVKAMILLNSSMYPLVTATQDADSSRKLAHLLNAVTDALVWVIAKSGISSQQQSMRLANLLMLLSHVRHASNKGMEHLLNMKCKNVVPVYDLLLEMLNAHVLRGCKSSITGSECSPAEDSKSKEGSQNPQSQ
How it was run: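 In HEK293T cells bearing a UAS-beta-lactamase reporter under ER-beta control, DMSO-delivered compounds were incubated for 16 hr at 37C. Activity was detected as fluorescence 2 hours after LiveBLAzer B/G FRET substrate addition.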

[18] = target: Estrogen receptor beta (Homo sapiens) (UniProt Q92731); assay: qHTS assay to identify small molecule antagonists of the estrogen receptor beta (ER-beta) signaling pathway (AID 1259378; active = well fitted inhibition curve with a large enough effect in the signal ratio in the repeat runs, not every such curve was filed as active; the % refers to the signal ratio; also: potency is read from the fitted curve at half-maximal effect)
How it was run: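 ER-beta-UAS-bla HEK293T cells in 2% charcoal-stripped FBS medium treated with compound plus 1nM final 17-beta-estradiol for 16 hr at 37C. Beta-lactamase reporter read by FRET substrate fluorescence after 2 hours at room temperature.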

[19] = qHTS assay to identify small molecule agonists or antagonists of the thyroid stimulating hormone receptor (TSHR) signaling pathway - wild type cell line counter screen (AID 1259384; calls by dose curve)
How it was run: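 Wild-type Hek293 cells, 800/well, 18 h at 37C, then compound with Ro20-1724 for 30 min RT. cAMP by HTRF (cAMP-d2/anti-cAMP cryptate), 1 h RT, fluorescence read. 15 concentrations, triplicates.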

[20] = qHTS assay to identify small molecule phospholipidosis (PLD) inducers (AID 1259344; active = well fitted curve in the direction sought with a large enough effect; an effect the other way counts as inactive or inconclusive)
How it was run: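 Quantitative HTS in HepG2: compound plus LipidTOX Red dye for 24 h, paraformaldehyde fixation with Hoechst 33342, widefield high-content imaging; amiodarone as positive and DMSO as negative control.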
% is scaled to controls: 0 for no effect and ±100 for the full control effect.

Cc1nc(-c2ccc3c(c2)CCN(CCC2CCC(NC(=O)/C=C/c4ccc(F)cc4)CC2)CC3)no1 (stereo not drawn)
inactive: Potency [1] | Potency [2] | Potency [3] | Potency [4] | Potency [5] | Potency [6] | Potency [7] | Potency [8] | Potency [9] | Potency [10] | Potency [11] | Potency [12] | Potency [13] | Potency [14] | Potency [15] | Potency [16]

CC1(C)CCC(C)(C)c2cc(C(=O)Nc3ccc(C(=O)O)cc3)ccc21
active: Potency [18] 43.3 µM
inactive: Potency [1] | Potency [2] | Potency [3] | Potency [4] | Potency [5] | Potency [9] | Potency [17] | Potency [11] | Potency [13] | Potency [14] | outcome [19]

O=c1[nH]sc2cc(Cl)ccc12
active: Potency [3] 0.001 µM | Potency [12] 11.9 µM
inactive: Potency [1] | Potency [2] | Potency [4] | Potency [5] | Potency [6] | Potency [8] | Potency [9] | Potency [10] | Potency [13] | Potency [15] | outcome [19] | Potency [16]

Nc1cc(C(F)(F)F)ccc1S
active: Potency [10] 13.3 µM | Potency [12] 21.1 µM
inactive: Potency [1] | Potency [2] | Potency [3] | Potency [4] | Potency [5] | Potency [6] | Potency [9] | Potency [17] | Potency [13] | Potency [15]

O=C(O)c1ccc(Cl)c(Cl)c1
inactive: Potency [1] | Potency [2] | Potency [3] | Potency [4] | Potency [5] | Potency [6] | Potency [7] | Potency [8] | Potency [9] | Potency [10] | Potency [17] | Potency [18] | Potency [11] | Potency [12] | Potency [13] | Potency [14] | Potency [15] | outcome [19] | Potency [16]

CC[C@H](c1ccc(O)cc1)[C@@H](CC)c1ccc(O)cc1
54.5 µM (active) and inactive: Potency [7]
active: Potency [3] 15.4 µM and 26.6 µM | Potency [4] 48.6 µM | Potency [10] 7.7 µM | Potency [17] 0.0011 µM | Potency [15] 4.3 nM and 8.4 nM
48.6 µM (active) and inactive: Potency [8] | Potency [12]
inactive: Potency [1] | Potency [2] | Potency [20] | Potency [5] | Potency [6] | Potency [9] | Potency [11] | Potency [13] | Potency [14]

CCCCCCCCCCCCCCCC(=O)OC[C@H](O)[C@H]1OC(=O)C(O)=C1O
inactive: Potency [1] | Potency [2] | Potency [3] | Potency [4] | Potency [20] | Potency [5] | Potency [6] | Potency [7] | Potency [8] | Potency [9] | Potency [10] | Potency [11] | Potency [13] | Potency [15] | Potency [16]
active: Potency [12] 43.3 µM

Cc1cc(O)c(Cl)c(C)c1Cl
active: Potency [8] 24.3 µM
inactive: Potency [1] | Potency [2] | Potency [3] | Potency [4] | Potency [5] | Potency [6] | Potency [9] | Potency [10] | Potency [17] | Potency [18] | Potency [11] | Potency [13] | Potency [14] | Potency [15] | outcome [19] | Potency [16]

CC(C)(C)C(=O)OCOC(=O)C1N2C(=O)CC2S(=O)(=O)C1(C)C (stereo not drawn)
inactive: Potency [1] | Potency [2] | Potency [3] | Potency [4] | PLD induction [20] 3.21% [at 0.0123 µM] | Potency [5] | Potency [6] | Potency [7] | Potency [8] | Potency [9] | Potency [10] | Potency [11] | Potency [13] | Potency [14] | Potency [15] | outcome [19] | Potency [16]
active: Potency [18] 10.6 µM

CC(C)(C)C1CCC(CC2=C(O)c3ccccc3C(=O)C2=O)CC1 (stereo not drawn)
active: Potency [1] 29.8 µM | Potency [2] 10.6 µM | Potency [3] 8.41 µM | Potency [4] 21.1 µM | Potency [11] 13.3 µM
inactive: Potency [5] | Potency [6] | Potency [7] | Potency [8] | Potency [9] | Potency [13] | Potency [15] | outcome [19] | Potency [16]

Oc1cc2ccccc2c2ccccc12
active: Potency [1] 21.7 µM | Potency [2] 19.3 µM | Potency [3] 10.9 µM | Potency [4] 15.4 µM | Potency [6] 24.3 µM | Potency [7] 4.33 µM | Potency [10] 4.86 µM | Potency [11] 13.7 µM | Potency [12] 5.45 µM | Potency [14] 7.7 µM
inactive: Potency [9] | Potency [13] | Potency [15]

CN(C)CCCOC1(Cc2ccccc2)CCCCCC1
inactive: Potency [1] | Potency [2] | Potency [3] | Potency [4] | Potency [5] | Potency [6] | Potency [7] | Potency [8] | Potency [9] | Potency [17] | Potency [18] | Potency [11] | Potency [13] | Potency [14] | Potency [15]

Source: PubChem BioAssay (Tox21)
